From PubChem BioAssay (EPA / NIEHS)
Some structures have more than one record in an assay (separate samples or runs), and their calls can disagree. The source made the active and inactive calls. How the source made its calls: active means hit-call score of the fitted dose curve at least 0.9, where 1 is the maximum; inactive means score below 0.9.

Legend:
[1] = BSK_3C_Vis: BioMAP Diversity Plus: 3C Assay for Morphology Visualization (AID 2283025); details: primary human endothelial cells (HUVEC);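 further: fitted both ways so gain or loss versus DMSO counts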;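 on AC50: light microscopy image of cell morphology used as background control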
Summary of the method: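 Chemicals were added to primary human umbilical vein endothelium, cells were incubated 24 h, and morphology was then visualized by light microscopy. Gain or loss of signal was fitted bidirectionally relative to DMSO.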

[2] = read-out: Pselectin, SELP (gene 6403); test: BSK_4H_Pselectin: BioMAP Diversity Plus: 4H Assay for Pselectin Biomarker Activity (AID 2283026); details: primary human endothelial cells (HUVEC); actives raise or lower the signal
Summary of the method: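 ELISA read-out of P-selectin on human umbilical vein endothelium after 24 h of dosing. Values derive from bidirectional fitting relative to DMSO. Parallel SRB protein staining flagged overt cytotoxicity.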

[3] = BSK_4H_SRB: Viability Assessment in the BioMAP Diversity Plus: 4H Assay (AID 2283027); details: primary human endothelial cells (HUVEC);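 further: cells exposed to compound for 24 h before staining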;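 on AC50: curves fitted both ways versus DMSO so AC50 may be loss or gain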
Summary of the method: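 Human umbilical vein endothelial cells were dosed with chemical and, after 24 h, fixed with 10% TCA, stained with 0.1% sulforhodamine B, and read at 560 nm to give total protein as a cytotoxicity measure. Bidirectional fitting relative to DMSO control.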

[4] = BSK_BE3C_SRB: Viability Assessment in the BioMAP Diversity Plus: BE3C Assay (AID 2283028); details: primary human bronchial epithelial cells;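 on AC50: fitted both ways so AC50 may mark signal gain or loss versus DMSO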
Summary of the method: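 Human primary bronchial epithelial cells were exposed to test chemicals for 24 h. Total protein in parallel cultures was then measured by staining with 0.1% sulforhodamine B after 10% TCA fixation, with absorbance read at 560 nm. Activity was fitted bidirectionally against DMSO.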

[5] = read-out: Thrombomodulin, THBD (gene 7056); test: BSK_3C_Thrombomodulin: BioMAP Diversity Plus: 3C Assay for Thrombomodulin Biomarker Activity (AID 2283029); details: primary human endothelial cells (HUVEC); actives raise or lower the signal
Summary of the method: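 Read-out is ELISA of thrombomodulin on human umbilical vein endothelium 24 h after chemical dosing. Gain or loss of signal is scored relative to DMSO. Overt cytotoxicity is checked in parallel cultures by sulforhodamine B staining.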

[6] = read-out: Urokinase-type plasminogen activator receptor (uPAR), PLAUR (gene 5329); test: BSK_4H_uPAR: BioMAP Diversity Plus: 4H Assay for Urokinase-type plasminogen activator receptor (uPAR) Biomarker Activity (AID 2283030); details: primary human endothelial cells (HUVEC); actives raise or lower the signal
Summary of the method: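 Primary human umbilical vein endothelial cells were exposed to chemical for 24 h before cell-surface uPAR was quantified by ELISA. Activity was fitted bidirectionally against the DMSO negative control baseline.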

[7] = read-out: Vascular endothelial growth factor receptor 2 (Homo sapiens) (UniProt P35968); test: BSK_4H_VEGFRII: BioMAP Diversity Plus: 4H Assay for Vascular endothelial growth factor receptor 2 (VEGFR2) Biomarker Activity (AID 2283031); details: primary human endothelial cells (HUVEC); actives raise or lower the signal;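 on AC50: cell-surface VEGFR2 protein level quantified by ELISA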
Summary of the method: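 Primary human umbilical vein endothelial cells in the BioMAP 4H system were dosed with test chemical, and 24 h later VEGFRII was measured by ELISA. Activity was fitted bidirectionally against DMSO as negative control and baseline.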

[8] = read-out: Human Leukocyte Antigen - DR isotype (HLADR), HLA-DRA (gene 3122); test: BSK_BE3C_HLADR: BioMAP Diversity Plus: BE3C Assay for Human Leukocyte Antigen - DR isotype (HLADR) Biomarker Activity (AID 2283032); details: primary human bronchial epithelial cells; actives raise or lower the signal
Summary of the method: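 ELISA read-out of HLA-DR on human lung bronchial epithelial primary cells, measured 24 h post-dosing. Both increases and decreases were scored relative to DMSO vehicle.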

[9] = read-out: Vascular cell adhesion molecule 1 (VCAM1), VCAM1 (gene 7412); test: BSK_4H_VCAM1: BioMAP Diversity Plus: 4H Assay for Vascular cell adhesion molecule 1 (VCAM1) Biomarker Activity (AID 2283033); details: primary human endothelial cells (HUVEC); actives raise or lower the signal
Summary of the method: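 ELISA read-out of VCAM-1 on human umbilical vein endothelium 24 hours after chemical dosing; gain or loss of signal was fitted relative to DMSO, with sulforhodamine B staining of parallel cultures flagging overt cytotoxicity.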

[10] = read-out: Interferon-gamma inducible Protein 10 (IP10), CXCL10 (gene 3627); test: BSK_BE3C_IP10: BioMAP Diversity Plus: BE3C Assay for Interferon-gamma inducible Protein 10 (IP10) Biomarker Activity (AID 2283034); details: primary human bronchial epithelial cells; actives raise or lower the signal
Summary of the method: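 Chemical is dosed onto human lung bronchial epithelial primary cells, cultures are incubated 24 h, and IP-10 is then quantified by ELISA. Gain or loss of signal is fitted in both directions relative to DMSO.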

Measured: AC50

CCCCCCCCCCCCN(C)C
inactive: all assays above

CC(C)N(C(=O)CCl)c1ccccc1
active: [1] 14.5 µM | [2] 16.8 µM | [3] 24.5 µM | [4] 29.9 µM | [6] 35.1 µM | [8] 20 µM | [9] 20 µM | [10] 33.5 µM
inactive: [5] | [7]

O=C1C=CC(=O)c2ccccc21
active: [1] 4.06 µM | [2] 1.62 µM | [3] 2.55 µM | [4] 3.8 µM | [6] 1.99 µM | [7] 5.18 µM | [8] 3.32 µM | [9] 1.95 µM | [10] 2.01 µM
inactive: [5]

CC(C=O)Cc1ccc2c(c1)OCO2 (stereo unspecified)
inactive: all assays above

O=C(O)COc1cc(Cl)c(Cl)cc1Cl
not listed: [1]
inactive: all other assays above

Cc1cc(C(C)(C)c2ccc(O)c(C)c2)ccc1O
inactive: [4] | [5] | [7]
active: [2] 17.7 µM | [3] 14.3 µM | [6] 15.3 µM | [8] 10 µM | [9] 16.8 µM | [10] 10 µM

OC(Cc1ccccc1Cl)(Cn1cncn1)C1(Cl)CC1 (stereo unspecified)
inactive: all assays above

Oc1cccc(-c2ccccc2)c1
active: [1] 38.9 µM | [3] 20 µM | [9] 36.9 µM
inactive: all other assays above

NC(=O)CCl
inactive: all assays above

C[C@]12CC[C@@H](O)C[C@@H]1CC[C@@H]1[C@@H]2CC[C@]2(C)C(=O)CC[C@@H]12
inactive: all assays above

CCOP(=S)(OCC)OP(=S)(OCC)OCC
active: [2] 31.2 µM | [3] 20 µM | [6] 32.3 µM | [9] 33 µM
not listed: [1]
inactive: all other assays above

O=C(Cc1ccccc1)OCCc1ccccc1
active: [2] 2.34 µM
inactive: [2] | [3] | [4] | [5] | [6] | [7] | [8] | [9] | [10]

CC(C)(COCC1CO1)COCC1CO1 (stereo unspecified)
inactive: all assays above

Oc1c(Cl)cc(Cl)cc1Cl
inactive: all assays above

O=S(=O)(c1ccc(Cl)cc1)c1cc(Cl)c(Cl)cc1Cl
active: [9] 20 µM | [10] 28.6 µM
not listed: [1]
inactive: all other assays above

Cc1ccc(OP(=O)(Oc2ccc(C)cc2C)Oc2ccc(C)cc2C)c(C)c1
active: [2] 12.9 µM
inactive: all other assays above

CC1(C)[C@H](C(=O)O[C@H](C#N)c2cccc(Oc3ccccc3)c2)[C@@H]1/C=C(\Cl)C(F)(F)F
inactive: [2] | [3] | [4] | [5] | [6] | [7] | [8] | [9] | [10]
active: [8] 0.0141 µM

Nc1c(Oc2ccccc2)cc(O)c2c1C(=O)c1ccccc1C2=O
inactive: all assays above

Clc1cccc(Cl)c1Cl
inactive: all assays above

COc1ccccc1N
inactive: all assays above

CCOP(=O)(OCC)SCCSCC
inactive: all assays above

CC(C)(C)c1cc([N+](=O)[O-])cc(C(C)(C)C)c1O
active: [3] 0.0719 µM | [5] 0.0473 µM
inactive: all other assays above

Oc1ccc(Cc2ccc(O)cc2)cc1
inactive: all assays above

N#CCCC(Br)(C#N)CBr (stereo unspecified)
inactive: [5]
active: [1] 5.04 µM | [2] 6.62 µM | [3] 6.36 µM | [4] 20 µM | [6] 8.75 µM | [7] 5.39 µM | [8] 27.9 µM | [9] 7.87 µM | [10] 28.1 µM

Oc1c(Br)cc(Br)cc1Br
active: [3] 29.5 µM | [7] 27.3 µM | [8] 12.6 µM | [9] 20 µM | [10] 20 µM
inactive: [1] | [5] | [6]

CCOC(=O)CC(=O)CCl
inactive: [3] | [4] | [6] | [7]
active: [2] 11 µM | [5] 4.35 µM | [8] 20 µM | [9] 20 µM | [10] 20 µM

CC(C)=CC1C(C(=O)OCc2cccc(Oc3ccccc3)c2)C1(C)C (stereo unspecified)
active: [1] 37.6 µM
inactive: all other assays above

Cc1ccccc1OP(=O)(Oc1ccccc1)Oc1ccccc1
inactive: [4] | [5] | [10]
active: [1] 11.6 µM | [2] 20 µM | [3] 20 µM | [6] 32.2 µM | [7] 20 µM | [8] 11.5 µM | [9] 26.1 µM

CCOC(=O)C(SP(=S)(OC)OC)c1ccccc1 (stereo unspecified)
inactive: [4] | [5] | [7] | [8]
active: [2] 20 µM | [3] 29.5 µM | [6] 20 µM | [9] 27.1 µM | [10] 20 µM

CC(C)(C)c1ccccc1O
not listed: [1]
inactive: all other assays above

Clc1cccc(Cl)c1
inactive: all assays above

O=S(=O)(C(Cl)(Cl)Cl)C(Cl)(Cl)Cl
active: [1] 4.25 µM | [2] 1.1 µM | [3] 0.932 µM | [4] 4.45 µM | [5] 10.1 µM | [6] 1.45 µM | [7] 0.327 µM | [8] 3.17 µM | [9] 1.43 µM | [10] 2.86 µM

CCN(CC)C(=O)C(Cl)=C(C)OP(=O)(OC)OC
inactive: all assays above
